Screens (PubChem)
hcDAF12 agonist: H. contortus DAF-12 activation, primary screen; HEK293 hcDAF-12 lit1-tk-luc reporter, luminescence; 0% DMSO, 100% Δ7-dafachronic acid; 1.4% of 370,000 active; activation, % at 6.8 µM;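 active means activation above the mean of all tested compounds plus 3 SD, cut at about 5.5% in these data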;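 further: 100% = response to 3 µM Δ7-dafachronic acid high control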
ssDAF-12 act: activates DAF-12 receptor from parasite S. stercoralis | HEK293 ssDAF-12/GRIP1 lit1-tk-luc reporter, luminescence; % of 3 µM dafachronic acid response | activation, % at 6.8 µM | 1% of 370,000 active | AID 652126;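 active means activation above the mean over all tested compounds plus 3 SD, cut at about 0.9% in these data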;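 further: 0% = DMSO-only wells and 100% = 3 µM delta7-dafachronic acid wells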
DAX1 inh-1: DAX1 (NR0B1) inhibition, primary screen | HEK293T StAR-luciferase reporter, SF-1/DAX-1 repression relief | inhibition, % at 6.8 µM | 1.1% of 370,000 active | AID 652010;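 active means inhibition above the mean over all tested compounds plus 3 SD, cut at about 3.6% in these data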;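 further: 0% = DAX-1 cells with DMSO and 100% = cells lacking DAX-1 with DMSO; higher inhibition means more luminescence from relief of DAX-1 repression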
DAX1 inh-2: NR0B1 (DAX1) inhibition; HEK293 Gal4-DAX1 luciferase reporter, luminescence; 0.99% of 340,000 active; P51843; inhibition, % at 6.75 µM; AID 504766;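 active means inhibition above the mean over all tested compounds plus 3 SD, cut at about 4.2% in these data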;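 further: 0% = DAX1-transfected cells with DMSO and 100% = empty-vector control cells with DMSO; inhibition shows as a rise in luminescence from relieved DAX1 repression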
Target sequence (P51843 207-470 limits assumed): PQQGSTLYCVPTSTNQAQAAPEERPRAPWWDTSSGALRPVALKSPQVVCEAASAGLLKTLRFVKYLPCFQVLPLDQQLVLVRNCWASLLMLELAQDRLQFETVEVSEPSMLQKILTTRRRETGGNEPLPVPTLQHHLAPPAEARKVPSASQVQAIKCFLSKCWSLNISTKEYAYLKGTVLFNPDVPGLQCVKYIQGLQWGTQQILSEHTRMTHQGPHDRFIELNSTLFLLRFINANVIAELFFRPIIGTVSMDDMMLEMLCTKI
hgDAF-12 ag: hgDAF-12 agonism, primary luciferase screen; HEK293 GAL4-hgDAF12 UAS-luciferase reporter, agonist luminescence; normalized to butyrate control; activation, % at 6.8 µM; 1.8% of 370,000 active;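 active means activation above a cutoff set at the mean of all screened compounds plus 3 SD, cut at about 10% in these data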;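 further: 0% = DMSO wells and 100% = sodium butyrate wells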
The depositor's hits bear a star; . = not tested or not shown. A selection: hits, their analogues and other compounds. The true share with any hit is near 4.1%.

SMILES	hcDAF12 agonist	ssDAF-12 act	DAX1 inh-1	DAX1 inh-2	hgDAF-12 ag
Nc1ccc(Cl)c(Cl)c1	0.4	1.1*	0.2	0.2	1.8
CS(=O)(=O)N1Cc2cc(Br)ccc2-n2nncc2C1	1.0	-1.0	0.0	.	-0.5
Cc1ccc(C(=O)C2CN3CCC2CC3)cc1 (configuration not stated)	-1.6	-1.0	0.1	3.8	1.4
Cc1ccc(/C=C2\C(=O)NC(=S)N(c3ccc(F)cc3)C2=O)s1	3.7	0.3	4.0*	-0.1	7.4
COc1ccc(-n2nc(C(=O)NCC(=O)N3CCC4(CC3)OCCO4)c3ccccc3c2=O)cc1	5.8*	-0.6	1.2	0.8	8.3
O=C(O)[C@H]1NC[C@H]2C[C@H]21	-1.4	-0.5	0.1	4.8*	1.9
C=CCn1c(O)c(C(CC)=Nc2cccc(C(F)(F)F)c2)c(=O)[nH]c1=O	6.1*	0.0	-0.4	0.2	-0.3
O=C(N/N=C/c1c(O)n(CCC2=CCCCC2)c(=S)[nH]c1=O)c1ccccc1	1.4	-0.1	1.5	0.7	11.3*
COc1cc(C=C2C(=O)NC(=O)NC2=O)ccc1OCc1ccc([N+](=O)[O-])cc1	2.7	-0.6	1.7	1.8	13.1*
CN1C2CCC1C(C(=O)O)C(O)C2 (configuration not stated)	0.2	-0.6	0.5	1.2	1.1
COc1ccc(OC)c(-n2c(O)c(/C=C3\C=Nc4ccccc43)c(=O)[nH]c2=O)c1	3.8	2.9*	-0.1	1.0	6.7
O=c1cccc2n1CC1CC2CN(S(=O)(=O)c2cc(Cl)ccc2Cl)C1 (configuration not stated)	-1.7	-0.9	0.2	0.4	1.5
Cc1ccccc1CCNCc1cc2cccc(C)c2[nH]c1=O	3.0	1.0*	-0.2	5.6*	-2.3
CCC(C)N1C(=O)/C(=C\c2ccc(N3CCCCCC3)cc2)C(=O)NC1=S (configuration not stated)	-0.1	5.5*	-2.2	-1.4	0.7
Cc1cc(/C=C2/C(=O)NC(=O)N(c3ccc(Br)cc3)C2=O)c(C)n1C	5.9*	-0.2	-0.5	3.5	2.7
CCOC(=O)[C@]12Cc3cc(Cl)ccc3[C@H]1N(C1CCCCC1)C(=O)c1cc(OC)ccc12	-4.8	-2.4	-6.5	.	-17.0
Cn1cc(C(=O)OCC(=O)NC2(C#N)CCCC2)c2ccccc21	-1.1	-1.4	1.8	0.3	1.3
COC(=O)C1=C(c2ccc(F)cc2F)C[C@@H]2CC[C@H]1N2C(=O)NCCOc1ccc(OC)cc1	.	.	.	-1.3	.
O=C(Nc1nccs1)C(Cl)(Cl)Cl	-0.1	-0.6	1.8	0.7	-0.3
O=C(CN1C(=O)[C@@H](Cc2c[nH]c3ccccc23)N=C(c2ccccc2)c2ccccc21)NC1CCCCC1	-1.1	-1.1	0.8	.	0.7
C=C1C(=O)C(C)=C2C(=O)N3Cc4[nH]c5ccccc5c4CC3(C(=O)OC)C12 (configuration not stated)	0.0	-1.6	-1.3	.	-1.9
O=c1[nH]c(=S)[nH]c(O)c1/C=C1/C=c2ccccc2=N1	5.8*	0.0	0.1	2.7	3.4
COP(=O)(OC)C(C)NC(=O)OCc1ccccc1 (configuration not stated)	1.2	-1.6	.	.	3.9
Cn1cccc1/C=C1/C(=O)NC(=O)N(C(C)(C)C)C1=O	-1.4	-1.3	-0.8	4.8*	-2.2
CC1CCCC(NC(=O)CNC(=S)N2CC3CC(C2)c2cccc(=O)n2C3)C1C (configuration not stated)	-1.0	-1.1	0.5	0.6	0.4
SMILES	hcDAF12 agonist	ssDAF-12 act	DAX1 inh-1	DAX1 inh-2	hgDAF-12 ag
Cc1cc(=O)n(-c2ccccc2)n1-c1ccccc1	-0.2	-0.3	0.8	4.8*	-1.4
CN1C(=O)NC(=O)/C(=C\C=C\c2ccccc2[N+](=O)[O-])C1=O	5.0	1.4*	0.0	.	3.0
CN(C)C(=O)Oc1noc2cc(Cl)ccc12	3.4	-0.8	-0.7	-0.6	1.6
N#Cc1ccc(NC(=O)CN2CCN(C(=O)c3cccs3)CC2)cc1Cl	-1.3	-0.9	-1.4	-0.2	-2.2
CN1C(=O)C(Cc2ccccc2)C(=O)N(C)C1=O	0.2	-0.9	-0.7	-0.7	-0.2
O=C(Nc1ccc(Cl)cc1)Nc1nccs1	1.9	0.0	-1.9	-1.2	10.5*
COc1cccc(NC2=NCCS2)c1	-1.4	-0.6	0.1	.	2.2
CSc1ncc(/C=C2/C(=O)NC(=O)N(c3ccc(C(C)C)cc3)C2=O)cn1	6.4*	0.2	0.0	-0.1	0.5
COc1ccc(-c2cc(=O)c3c(OC)c(OC)c(OC)cc3o2)cc1	-4.2	-2.4	-1.6	-3.4	-0.3
CN1c2ccc(Br)cc2[C@H]2NCC[C@H]2[C@H]1CO	4.0	0.3	-0.8	.	2.3
Cc1ccc(-c2nc(N(C)C3CCN(C)CC3)c3ccccc3n2)cc1	6.0*	0.1	1.3	1.6	5.5
[N-]=[N+]=NCc1cn2cccnc2n1	-0.2	-0.8	0.3	1.2	2.7
O=C(c1cc2cc(F)ccc2[nH]1)N1CCC2(CC1)OCCO2	4.3	1.8*	0.7	0.5	2.9
O=C1OC(c2ccc(Cl)cc2)=N/C1=C\N1CC2CC(C1)c1cccc(=O)n1C2 (configuration not stated)	-0.9	1.6*	-0.3	1.9	5.1
COc1ccc(CN2CCNCC2)c(OC)c1OC	-1.2	-1.3	-1.0	-0.6	-2.5
c1ccc(-c2nc(N3CCOCC3)s[n+]2-c2ccccc2)cc1	3.3	-0.1	2.2	1.7	11.6*
COc1cccc(-c2ccc3c(c2)C2c4cnnn4-c4ccccc4C(=O)N2CC3)c1 (configuration not stated)	-2.3	-0.6	1.1	.	2.2
COC(=O)C(O)(c1ccc(NC(=O)Oc2ccccc2)cc1)C(F)(F)F (configuration not stated)	-1.4	-1.8	0.8	5.5*	1.1
CCN(CC)P(c1n(C)cc[n+]1C)N(CC)CC	-1.4	-0.8	-0.1	6.2*	-0.1
N#CC1=C(N)Oc2c(c(=O)oc3ccccc23)C1c1ccncc1 (configuration not stated)	-2.0	-2.2	-0.7	0.5	-0.5
CC1(C)CN=C(NCc2ccccc2)S1	-1.2	-0.8	0.0	1.1	0.4
CN1CC[C@@H]2CN[C@H](c3ccccc3)C[C@@H]21	-0.1	-0.2	0.1	.	-0.9
C[C@]12CC[C@H](O)C[C@H]1CC[C@@H]1[C@@H]2CC[C@]2(C)C(=O)CC[C@@H]12	0.1	-1.2	1.3	4.3*	-0.1
C[C@H](NC(=O)N1C[C@H]2C[C@@H](C1)c1cccc(=O)n1C2)C(=O)Nc1ccccc1F	-1.5	-0.5	-0.5	3.9	-2.7
